# Hits are enriched below; roughly 4.6% of the tested compounds scored in any of these assays.
# Peg3 prom inh – Peg3 promoter-driven luciferase inhibitors, primary screen, cell-based, HeLa, luciferase luminescence. HeLa PEG-Prom luciferase reporter, overnight. AID 588405, 2011. 360,000 compounds, 1.7% hits. inhibition, % at 20 µM;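 active = inhibition of at least 50% at 20 µM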
# ABHD5-PLIN5 inh – ABHD5-PLIN5 interaction inhibitors, primary screen, cell lysate, split luciferase complementation, luminescence; Perilipin-5 (Homo sapiens) + 1-acylglycerol-3-phosphate O-acyltransferase ABHD5 (Homo …; Split G. princeps luciferase complementation, 4 h; inhibition, % at 4 µM; 360,000 compounds, 0.78% hits;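 active = inhibition above the mean inhibition across every tested compound plus 3 SD, cut at about 22% in these data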
# Target sequence (Q00G26 whole entry, looked up): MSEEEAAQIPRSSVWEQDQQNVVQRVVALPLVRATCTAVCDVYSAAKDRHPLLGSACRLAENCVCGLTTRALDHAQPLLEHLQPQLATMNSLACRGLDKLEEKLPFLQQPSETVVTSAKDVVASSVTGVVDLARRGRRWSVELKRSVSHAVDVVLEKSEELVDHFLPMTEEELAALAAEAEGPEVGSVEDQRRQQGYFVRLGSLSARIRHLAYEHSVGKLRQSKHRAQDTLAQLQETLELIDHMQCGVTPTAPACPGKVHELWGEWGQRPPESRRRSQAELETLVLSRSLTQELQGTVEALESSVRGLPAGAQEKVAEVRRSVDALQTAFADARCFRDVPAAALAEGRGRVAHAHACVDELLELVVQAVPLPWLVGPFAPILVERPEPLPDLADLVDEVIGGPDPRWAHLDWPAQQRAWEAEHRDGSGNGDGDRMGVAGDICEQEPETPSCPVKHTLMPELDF
# Target sequence (Q8WTS1 whole entry, looked up): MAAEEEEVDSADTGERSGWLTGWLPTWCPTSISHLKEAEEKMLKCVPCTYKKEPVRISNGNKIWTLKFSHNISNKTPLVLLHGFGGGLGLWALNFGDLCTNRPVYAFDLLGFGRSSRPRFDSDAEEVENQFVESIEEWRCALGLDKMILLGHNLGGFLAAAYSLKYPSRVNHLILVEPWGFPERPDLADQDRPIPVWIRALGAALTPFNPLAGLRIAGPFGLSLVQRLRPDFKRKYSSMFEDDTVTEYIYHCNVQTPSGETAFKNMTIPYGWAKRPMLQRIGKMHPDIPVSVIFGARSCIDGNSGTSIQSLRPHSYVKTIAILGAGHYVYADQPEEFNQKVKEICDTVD
# CF NFkB block – inhibitors of PAF-induced NF-kB signaling, primary screen, cell-based, GFP fluorescence, uHTS; KKLEB NF-kB-GFP reporter, GFP fluorescence overnight; inhibition, % at 5 µM; 360,000 compounds, 0.86% hits;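 active = at least 50% inhibition at 5 µM, scaled per plate between neutral and stimulator controls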;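 also: PAF is a Pseudomonas aeruginosa culture filtrate used as stimulus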
# HIF-2a block – HIF-2a reporter inhibitors, primary screen, luminescence, 786-0 RCC cells; inhibition, % at 18.8 µM; 360,000 compounds, 0.72% hits; 786-0 RCC cells HIF-2a reporter, luciferase luminescence, overnight;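 active = inhibition of the luminescence signal of 40% or more relative to plate controls, in a single-dose primary screen at 18.75 µM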
# KKLEB cytotox – cytotoxicity in KKLEB CF airway cells, primary screen, cytotoxicity control for CF NF-kB inhibitor project, cell-based, uHTS, fluorescence assay plates; KKLEB CF airway cells viability, ATPlite luminescence, overnight; hits give low values; cells stimulated with P. aeruginosa culture filtrate; activity change (cytotoxicity), % at 5 µM; 360,000 compounds, 0.36% hits;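 active = corrected activity change at or below -50% at 5 µM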
# Mdm2 MdmX PPI – inhibitors of human Mdm2-MdmX association, primary screen, cell-based, luminescence, split luciferase, SaOS-2, uHTS | AID 485346, 2010 | inhibition, % at 8 µM | SaOS-2 split-luciferase Mdm2/MdmX complementation | 330,000 compounds, 3% hits;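 active = inhibition of at least 50% at 8 µM in the primary screen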
# Mdm2 MdmX conf – Mdm2-MdmX complex disruptors, retested hits, confirmation, luminescence, single concentration. shares compounds with Mdm2 MdmX PPI. AID 489028, 2010. inhibition, % at 8 µM. 10,000 compounds, 55% hits. Mdm2-MdmX binding, luminescent assay; in the data active = inhibition above about 40%
# Full FLuc ctr – full-length luciferase signal inhibition, confirmation, counter-screen for Mdm2/MdmX interaction inhibitor project, cell-based, single concentration, SaOS-2. shares compounds with Mdm2 MdmX PPI. SaOS-2 full-length luciferase counterscreen, luminescence. inhibition, % at 8 µM. 6,200 compounds, 77% hits. AID 504607, 2011;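 active = mean inhibition at 8 µM reaching about 37%, which flags the compound as non-specific, limit read from the data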;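 also: p53-null SaOS-2 cells with luciferase driven by a doxycycline-inducible promoter; compound on cells about two nights before reading with doxycycline added after day one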
# Hits are given with their value; 0 = inactive; - = no result shown; ! = not confirmed by another sample.
SMILES,Peg3 prom inh,ABHD5-PLIN5 inh,CF NFkB block,HIF-2a block,KKLEB cytotox,Mdm2 MdmX PPI,Mdm2 MdmX conf,Full FLuc ctr
Cc1cc(=O)n2[nH]c(SCc3ccccc3Cl)nc2n1,0,0,0,0,0,0,-,-
O=C(Nc1nc(-c2ccccn2)cs1)c1ccco1,0,0,0,0,0,51,0,-
CCCc1cc(NC(=O)COC(=O)c2nccnc2N)n(-c2ccccc2)n1,0,0,0,0,0,0,-,-
CCN1C(=O)c2cccc3c(S(=O)(=O)Nc4ccccc4OC)ccc1c23,0,0,0,0,0,56,43,79
CC1CN(S(=O)(=O)c2ccc(C(=O)OCc3ccc(C#N)cc3)cc2)CC(C)O1 (stereo not drawn),0,0,0,0,0,0,-,-
C/C(=N\NC(=O)c1cc2ccccc2cc1O)c1ccccn1,0,0,0,0,0,52.8,54.1,0
COc1cccc(/C=N/NC(=O)c2cc3c(OC)ccc(OC)c3[nH]2)c1O,52,0,0,0,0,62,63,38
O=Cc1ccc(O)c2ncccc12,0,0,0,0,0,56,0,-
C/C(CC1CC2=C(CC1(C)C)C(C)(C)CCC2)=N\NC(N)=S (stereo not drawn),0,0,0,0,0,51.1,0,-
CCOc1ccc(CCNC(=O)COC(=O)c2[nH]c(C)c(C(C)=O)c2C)cc1OCC,0,0,0,0,0,-,-,-
Nc1cc(=O)[nH]c(SCC(=O)c2ccc(F)cc2)n1,0,0,0,0,0,0,-,-
COc1ccccc1N1CCN(C(=O)c2oc3ccccc3c2C)CC1,0,0,0,0,0,-,-,-
CCc1nc2ccc(C(=O)NCc3ccc4c(c3)OCO4)cn2c1N(C)CCC(C)C,0,0,0,0,0,-,-,-
COc1ccc(C[C@H]2CN3C(=NC[C@@H]3C(C)C)N2CCNC(=O)c2ccc(C)c(Br)c2)cc1,0,0,0,0,0,64,0,-
COc1ccc(-c2csc(N(CCCN(C)C)C(=O)c3ccc(C(C)(C)C)cc3)n2)cc1,0,0,0,0,0,54,0,-
Clc1ccc(CSc2nncn2-c2ccc3c(c2)OCCO3)cc1,0,0,0,0,0,51,60,48
CC(C)C(OC(=O)C1=Cc2ccccc2OC1)C(=O)NCC1CCCO1 (stereo not drawn),0,0,0,0,0,-,-,-
COC(=O)c1sc(NC(=O)c2cc(-c3ccccc3)nc3ccccc23)c(C#N)c1C,0,0,0,0,0,95.5,91.7,0
COc1cc(C2C(C#N)=C(N)Oc3cc(O)ccc32)cc(OC)c1OC (stereo not drawn),0,0,0,0,0,65,67,67
Cc1sc2ncnc(N3CCC(C(=O)Nc4ccc(S(N)(=O)=O)cc4)CC3)c2c1C,0,0,0,0,0,61.2,42.5,71.8
CCCCCCCCN1C(=O)[C@H](CC(=O)N2CCOCC2)C[C@@]2(C(=O)OC)CC(C)(C)CC=C12,-,0,-,0,-,-,-,-
Cc1ccc2c(c1)C(O)(C1COC(C)(C)CC1=O)C(=O)N2C (stereo not drawn),0,0,0,0,0,0,-,-
CCc1ccc2nc(N(CCCN(C)C)C(=O)c3ccc(S(=O)(=O)N(C)C4CCCCC4)cc3)sc2c1,79.0,0,0,0,0,65.9,47.6,55.8
Nc1c(Cl)cnn(-c2ccccc2)c1=O,0,0,0,0,0,0,-,-
O=c1c2ccccc2sn1-c1ccccc1,65.4,111.1,0,0,0,76.0,0,-
SMILES,Peg3 prom inh,ABHD5-PLIN5 inh,CF NFkB block,HIF-2a block,KKLEB cytotox,Mdm2 MdmX PPI,Mdm2 MdmX conf,Full FLuc ctr
Cc1sc(NC(=O)c2cc(-c3ccc(Cl)cc3)nc3ccccc23)c(C(N)=O)c1C,0,0,0,0,0,73.3,0,76.2
COc1ccccc1N=C(C)C1=C(O)CC(c2ccccc2)CC1=O (stereo not drawn),0,0,53,0,0,61,55,79
CCN(CCCNC(=O)CCn1c(=S)[nH]c2cc3c(cc2c1=O)OCO3)c1cccc(C)c1,0,0,0,0,0,57,0,-
O=C(CCc1ccccc1)c1ccc2c(c1)OCCCO2,0,0,0,0,0,0,-,-
CCN(CC)CCn1c2c(c(SCC(=O)Nc3nc(C)cs3)nc1=O)CCCC2,0,0,0,0,0,0,-,-
COc1ccccc1NC(=O)c1ccccc1C(=O)Nc1ccccc1OC,0,0,0,0,0,0,-,-
COc1cc2nc(Nc3ccc(C)c(C)c3)nc(N)c2cc1OC,56,0,0,0,0,87,0,-
CCCCCCCC(=O)Nc1ccc(C(=O)N/N=C/c2cccc([N+](=O)[O-])c2)cc1,101.3,0,0,0,0,87.8,0,-
O=C(N/N=C/c1ccc([N+](=O)[O-])o1)c1sc2ccccc2c1Cl,0,0,0,0,0,0,-,-
COc1cc(C2C(C#N)=C(N)Oc3cc(O)ccc32)cc2c1OCO2 (stereo not drawn),0,0,0,0,0,57,56,59
Cc1cc(C)n(-c2ccc(NC(=O)C3CCCCN3Cc3cccc4c3OCO4)cc2)n1 (stereo not drawn),0,0,0,0,0,52,64,75
CC[C@@]1(C(=O)OC)N[C@H](CN(C)C(=O)Nc2ccc(OC)cc2)[C@@H]2C(=O)N(C)C(=O)[C@@H]21,0,0,0,0,0,0,-,-
COc1ccc(CNCC(O)COc2ccc(C(C)(C)c3ccccc3)cc2)cc1 (stereo not drawn),74.5,0,0,0,0,0,-,-
CCCCc1nnc(NC(=O)C2CCN(c3ncnc4sc(C)c(C)c34)CC2)s1,0,0,0,0,0,0,-,-
O=C(O)c1cccc(NS(=O)(=O)c2ccc3c(c2)C(=O)c2ccccc2C3=O)c1,0,0,0,0,0,0,-,-
CCOC(=O)CNC(=O)CSc1nnc(NC(=O)c2ccc3c(c2)OCO3)s1,0,0,0,0,0,0,-,-
CCOC(=O)C1CCN(C(=O)c2ccc(S(=O)(=O)Nc3ccccc3Cl)cc2)CC1,0,0,0,0,0,0,-,-
O=C(NCCc1cn2cccnc2n1)C1CCC(=O)N(Cc2ccccc2F)C1 (stereo not drawn),0,0,0,0,0,-,-,-

# Bioassay records (PubChem)
